Laboratory results published in the supplement of paper PMC11732987, “Enantioselective OTUD7B fragment discovery through chemoproteomics screening and high-throughput optimisation” (Communications Chemistry, 2025).

What was measured:
Assay in all cases: log2 ratio of Biotin-Ahx-Ub-VS probe labelling (fragment/DMSO); higher = less target engagement (more negative = stronger competition), active = hit call of the paper (q ≤ 0.05, log2 ratio ≤ -1)
Conditions in all cases: compound concentration: 200 uM; treatment time: 3 h
USP9X = USP9X (UniProt Q93008)
Outline: (§1)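 HEK293T lysate in Tris/CHAPS/IGEPAL buffer with protease inhibitors (495 µg per sample) was given fragment at 200 µM or vehicle for 3 h, in triplicate. It then received Biotin-Ahx-Ub-VS at 0.5 µM final for 1 h. Labelled DUBs were NeutrAvidin-enriched, digested with LysC and trypsin, and run by diaPASEF LC-MS/MS. Values are average log2 fragment/vehicle ratios by unpaired t-test on global-median-normalised Spectronaut quantities of proteins with ≥2 unique peptides.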

UniProt O00487 = biological target: UniProt O00487
Outline: as §1

UniProt O00507 = biological target: UniProt O00507
Outline: as §1

UniProt P51784 = biological target: UniProt P51784
Outline: as §1

UniProt Q5T2D3 = biological target: T1, UniProt Q5T2D3
T1 sequence (whole entry): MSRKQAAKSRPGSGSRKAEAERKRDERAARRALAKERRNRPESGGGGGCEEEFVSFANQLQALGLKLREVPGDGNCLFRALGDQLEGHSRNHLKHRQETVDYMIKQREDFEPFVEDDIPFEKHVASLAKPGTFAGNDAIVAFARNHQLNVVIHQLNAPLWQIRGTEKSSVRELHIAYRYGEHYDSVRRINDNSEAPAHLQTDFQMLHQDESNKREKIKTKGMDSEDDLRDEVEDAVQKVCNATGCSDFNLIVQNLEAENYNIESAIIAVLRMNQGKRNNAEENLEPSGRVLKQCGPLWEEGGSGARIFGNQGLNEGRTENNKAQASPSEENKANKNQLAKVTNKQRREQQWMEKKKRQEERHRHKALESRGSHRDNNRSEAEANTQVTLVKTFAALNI
Outline: as §1

UniProt Q8TE49 = biological target: T2, UniProt Q8TE49
T2 sequence (whole entry): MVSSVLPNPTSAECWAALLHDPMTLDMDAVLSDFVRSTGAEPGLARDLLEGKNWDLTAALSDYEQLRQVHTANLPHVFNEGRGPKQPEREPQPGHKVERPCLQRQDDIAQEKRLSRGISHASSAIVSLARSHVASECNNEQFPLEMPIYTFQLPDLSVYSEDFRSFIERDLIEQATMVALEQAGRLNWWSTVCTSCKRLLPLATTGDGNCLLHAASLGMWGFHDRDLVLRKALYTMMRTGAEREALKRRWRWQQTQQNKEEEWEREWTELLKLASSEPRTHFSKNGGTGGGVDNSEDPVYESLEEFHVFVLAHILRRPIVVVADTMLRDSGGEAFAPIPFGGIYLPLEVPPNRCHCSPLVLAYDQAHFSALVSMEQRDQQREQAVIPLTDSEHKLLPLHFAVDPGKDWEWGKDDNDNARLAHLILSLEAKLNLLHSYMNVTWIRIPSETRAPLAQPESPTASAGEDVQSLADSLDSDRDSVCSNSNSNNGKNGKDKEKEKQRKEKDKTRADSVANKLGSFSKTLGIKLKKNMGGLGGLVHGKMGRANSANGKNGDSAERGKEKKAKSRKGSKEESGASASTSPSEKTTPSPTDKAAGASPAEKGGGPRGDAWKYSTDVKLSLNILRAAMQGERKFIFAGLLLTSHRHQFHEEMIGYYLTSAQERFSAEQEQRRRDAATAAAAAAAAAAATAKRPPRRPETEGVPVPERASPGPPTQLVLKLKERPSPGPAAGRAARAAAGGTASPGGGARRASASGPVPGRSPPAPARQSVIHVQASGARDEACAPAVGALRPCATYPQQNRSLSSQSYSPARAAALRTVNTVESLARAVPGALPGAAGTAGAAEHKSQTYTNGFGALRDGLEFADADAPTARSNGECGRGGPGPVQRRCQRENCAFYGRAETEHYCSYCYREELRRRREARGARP
Outline: as §1

UniProt Q9P2H5 = biological target: T3, UniProt Q9P2H5
T3 sequence (whole entry): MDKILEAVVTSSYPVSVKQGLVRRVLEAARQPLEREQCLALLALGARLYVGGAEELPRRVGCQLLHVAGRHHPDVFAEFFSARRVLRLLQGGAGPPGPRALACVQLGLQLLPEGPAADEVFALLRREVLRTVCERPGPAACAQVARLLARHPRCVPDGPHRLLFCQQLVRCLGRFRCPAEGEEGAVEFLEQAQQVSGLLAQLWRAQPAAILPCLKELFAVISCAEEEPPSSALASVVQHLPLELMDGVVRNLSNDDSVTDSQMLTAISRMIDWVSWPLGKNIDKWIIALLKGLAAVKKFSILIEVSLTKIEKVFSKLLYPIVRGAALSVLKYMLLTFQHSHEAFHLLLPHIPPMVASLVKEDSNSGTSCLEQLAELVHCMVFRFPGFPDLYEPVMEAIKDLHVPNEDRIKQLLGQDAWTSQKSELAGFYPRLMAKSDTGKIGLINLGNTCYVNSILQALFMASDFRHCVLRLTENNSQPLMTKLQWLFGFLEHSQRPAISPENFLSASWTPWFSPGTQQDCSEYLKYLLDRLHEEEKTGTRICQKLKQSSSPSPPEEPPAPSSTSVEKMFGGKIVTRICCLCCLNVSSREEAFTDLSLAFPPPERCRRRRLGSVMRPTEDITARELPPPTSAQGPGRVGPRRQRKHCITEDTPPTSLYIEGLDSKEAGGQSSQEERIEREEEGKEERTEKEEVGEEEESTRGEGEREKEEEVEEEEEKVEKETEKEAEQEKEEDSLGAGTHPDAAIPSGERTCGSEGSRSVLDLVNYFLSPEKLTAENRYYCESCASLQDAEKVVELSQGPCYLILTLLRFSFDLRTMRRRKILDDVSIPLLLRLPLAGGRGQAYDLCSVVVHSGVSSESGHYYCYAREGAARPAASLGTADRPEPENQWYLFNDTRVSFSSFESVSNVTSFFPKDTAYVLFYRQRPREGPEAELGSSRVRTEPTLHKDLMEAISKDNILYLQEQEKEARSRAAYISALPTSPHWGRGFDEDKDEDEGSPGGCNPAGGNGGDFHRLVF
Outline: as §1

UniProt Q9UGI0 = biological target: T4, UniProt Q9UGI0
T4 sequence (whole entry): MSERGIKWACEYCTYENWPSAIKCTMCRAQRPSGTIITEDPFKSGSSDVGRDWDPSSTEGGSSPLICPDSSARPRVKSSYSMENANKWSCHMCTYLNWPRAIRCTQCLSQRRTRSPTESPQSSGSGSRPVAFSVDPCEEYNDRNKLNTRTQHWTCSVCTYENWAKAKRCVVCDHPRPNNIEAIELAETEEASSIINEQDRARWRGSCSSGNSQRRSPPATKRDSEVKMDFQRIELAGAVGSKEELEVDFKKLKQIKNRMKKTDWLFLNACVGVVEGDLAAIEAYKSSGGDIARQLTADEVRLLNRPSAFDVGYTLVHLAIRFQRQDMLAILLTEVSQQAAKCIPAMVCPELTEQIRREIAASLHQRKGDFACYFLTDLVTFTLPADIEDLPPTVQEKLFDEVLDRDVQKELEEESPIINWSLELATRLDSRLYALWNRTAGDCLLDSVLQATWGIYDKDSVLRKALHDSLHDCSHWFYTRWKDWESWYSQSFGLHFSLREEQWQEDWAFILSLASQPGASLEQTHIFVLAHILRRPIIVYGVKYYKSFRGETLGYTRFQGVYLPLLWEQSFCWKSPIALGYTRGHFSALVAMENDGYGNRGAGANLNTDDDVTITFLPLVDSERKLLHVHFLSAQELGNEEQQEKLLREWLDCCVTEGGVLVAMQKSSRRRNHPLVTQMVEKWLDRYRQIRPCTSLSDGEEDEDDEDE
Outline: as §1

YOD1 = biological target: T5, YOD1 (UniProt Q5VVQ6)
T5 sequence (whole entry): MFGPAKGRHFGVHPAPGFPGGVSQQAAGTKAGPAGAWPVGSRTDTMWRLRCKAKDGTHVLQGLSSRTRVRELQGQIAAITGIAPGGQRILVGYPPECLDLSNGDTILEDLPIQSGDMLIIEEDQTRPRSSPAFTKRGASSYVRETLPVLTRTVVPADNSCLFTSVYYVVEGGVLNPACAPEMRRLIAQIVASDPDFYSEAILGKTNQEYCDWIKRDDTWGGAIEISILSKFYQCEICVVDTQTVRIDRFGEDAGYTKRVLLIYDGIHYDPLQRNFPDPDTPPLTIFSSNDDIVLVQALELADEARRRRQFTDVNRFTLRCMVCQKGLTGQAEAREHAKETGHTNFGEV
Outline: as §1

Measured: log2 ratio of Biotin-Ahx-Ub-VS probe labelling

Sequence of UniProt O00487 (O00487 whole entry): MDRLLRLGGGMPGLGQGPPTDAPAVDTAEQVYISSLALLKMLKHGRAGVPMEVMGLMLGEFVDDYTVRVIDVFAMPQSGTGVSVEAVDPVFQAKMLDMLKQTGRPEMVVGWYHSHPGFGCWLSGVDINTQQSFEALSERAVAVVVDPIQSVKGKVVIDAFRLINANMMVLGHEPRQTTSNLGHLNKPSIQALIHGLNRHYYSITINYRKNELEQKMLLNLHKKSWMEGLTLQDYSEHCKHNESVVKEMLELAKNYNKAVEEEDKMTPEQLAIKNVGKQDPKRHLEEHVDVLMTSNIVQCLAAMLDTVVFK
Sequence of USP9X (Q93008 whole entry, the tested form may be a part): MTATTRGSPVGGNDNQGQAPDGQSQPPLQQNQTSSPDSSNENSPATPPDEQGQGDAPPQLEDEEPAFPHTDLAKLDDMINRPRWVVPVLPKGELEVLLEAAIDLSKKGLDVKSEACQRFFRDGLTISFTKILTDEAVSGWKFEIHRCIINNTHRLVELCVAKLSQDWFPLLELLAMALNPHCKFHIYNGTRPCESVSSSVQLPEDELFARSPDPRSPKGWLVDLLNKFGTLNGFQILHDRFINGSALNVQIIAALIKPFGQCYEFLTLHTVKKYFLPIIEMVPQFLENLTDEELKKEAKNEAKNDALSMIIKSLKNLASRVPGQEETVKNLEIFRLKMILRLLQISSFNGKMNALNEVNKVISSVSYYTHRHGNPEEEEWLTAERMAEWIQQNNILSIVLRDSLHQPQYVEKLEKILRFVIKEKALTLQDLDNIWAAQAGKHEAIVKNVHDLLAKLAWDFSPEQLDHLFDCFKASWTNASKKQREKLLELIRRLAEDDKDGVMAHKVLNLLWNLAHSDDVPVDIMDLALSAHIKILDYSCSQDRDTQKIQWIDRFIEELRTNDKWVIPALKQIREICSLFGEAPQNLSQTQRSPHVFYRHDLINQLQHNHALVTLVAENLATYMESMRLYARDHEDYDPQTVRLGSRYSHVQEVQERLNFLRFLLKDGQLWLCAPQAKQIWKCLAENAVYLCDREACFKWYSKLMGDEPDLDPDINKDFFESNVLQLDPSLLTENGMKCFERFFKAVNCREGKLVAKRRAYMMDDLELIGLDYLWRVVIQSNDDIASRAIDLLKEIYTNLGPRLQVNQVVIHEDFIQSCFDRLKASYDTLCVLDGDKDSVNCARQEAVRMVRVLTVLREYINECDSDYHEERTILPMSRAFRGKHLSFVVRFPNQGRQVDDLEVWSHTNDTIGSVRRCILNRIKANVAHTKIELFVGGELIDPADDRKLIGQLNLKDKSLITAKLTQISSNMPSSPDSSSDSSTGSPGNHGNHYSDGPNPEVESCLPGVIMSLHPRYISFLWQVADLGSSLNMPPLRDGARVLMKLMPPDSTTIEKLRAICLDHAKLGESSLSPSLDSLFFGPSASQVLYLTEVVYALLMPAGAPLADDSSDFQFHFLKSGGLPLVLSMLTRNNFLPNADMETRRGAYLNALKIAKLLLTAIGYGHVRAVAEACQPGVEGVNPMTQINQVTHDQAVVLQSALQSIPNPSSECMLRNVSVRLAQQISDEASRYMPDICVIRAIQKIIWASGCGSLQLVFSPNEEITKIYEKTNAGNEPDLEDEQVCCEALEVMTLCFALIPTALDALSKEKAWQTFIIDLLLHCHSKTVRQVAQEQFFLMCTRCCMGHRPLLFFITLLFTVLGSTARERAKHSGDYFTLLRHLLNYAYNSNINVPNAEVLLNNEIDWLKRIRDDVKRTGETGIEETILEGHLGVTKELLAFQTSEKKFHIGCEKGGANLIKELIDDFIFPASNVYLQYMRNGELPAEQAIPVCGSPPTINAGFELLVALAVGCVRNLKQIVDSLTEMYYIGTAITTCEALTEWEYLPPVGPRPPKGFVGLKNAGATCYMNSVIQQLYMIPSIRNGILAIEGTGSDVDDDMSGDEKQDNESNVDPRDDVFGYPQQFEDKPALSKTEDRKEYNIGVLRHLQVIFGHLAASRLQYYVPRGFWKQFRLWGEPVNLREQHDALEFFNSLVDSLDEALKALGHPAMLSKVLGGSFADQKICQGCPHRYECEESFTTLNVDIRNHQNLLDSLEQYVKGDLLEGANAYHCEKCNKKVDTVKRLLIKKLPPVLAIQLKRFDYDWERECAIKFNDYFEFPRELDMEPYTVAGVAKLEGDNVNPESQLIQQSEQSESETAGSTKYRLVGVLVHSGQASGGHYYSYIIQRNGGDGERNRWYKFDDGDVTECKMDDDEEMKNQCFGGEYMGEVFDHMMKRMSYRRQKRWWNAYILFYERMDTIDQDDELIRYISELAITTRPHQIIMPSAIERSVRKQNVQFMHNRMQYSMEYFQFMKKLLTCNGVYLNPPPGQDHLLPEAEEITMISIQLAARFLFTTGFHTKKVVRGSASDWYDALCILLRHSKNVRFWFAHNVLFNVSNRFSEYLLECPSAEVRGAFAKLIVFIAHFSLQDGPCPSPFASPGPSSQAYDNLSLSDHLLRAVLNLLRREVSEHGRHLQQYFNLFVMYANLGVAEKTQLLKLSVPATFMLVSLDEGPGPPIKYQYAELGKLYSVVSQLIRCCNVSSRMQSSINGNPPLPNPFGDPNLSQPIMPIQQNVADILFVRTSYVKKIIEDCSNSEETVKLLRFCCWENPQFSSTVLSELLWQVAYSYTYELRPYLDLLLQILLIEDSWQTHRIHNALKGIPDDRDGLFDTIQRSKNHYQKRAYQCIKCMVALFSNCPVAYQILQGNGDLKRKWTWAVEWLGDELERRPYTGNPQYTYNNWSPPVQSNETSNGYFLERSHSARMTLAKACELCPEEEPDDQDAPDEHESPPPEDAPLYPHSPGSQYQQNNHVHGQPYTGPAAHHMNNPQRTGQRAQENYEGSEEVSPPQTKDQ
Sequence of UniProt P51784 (P51784 whole entry): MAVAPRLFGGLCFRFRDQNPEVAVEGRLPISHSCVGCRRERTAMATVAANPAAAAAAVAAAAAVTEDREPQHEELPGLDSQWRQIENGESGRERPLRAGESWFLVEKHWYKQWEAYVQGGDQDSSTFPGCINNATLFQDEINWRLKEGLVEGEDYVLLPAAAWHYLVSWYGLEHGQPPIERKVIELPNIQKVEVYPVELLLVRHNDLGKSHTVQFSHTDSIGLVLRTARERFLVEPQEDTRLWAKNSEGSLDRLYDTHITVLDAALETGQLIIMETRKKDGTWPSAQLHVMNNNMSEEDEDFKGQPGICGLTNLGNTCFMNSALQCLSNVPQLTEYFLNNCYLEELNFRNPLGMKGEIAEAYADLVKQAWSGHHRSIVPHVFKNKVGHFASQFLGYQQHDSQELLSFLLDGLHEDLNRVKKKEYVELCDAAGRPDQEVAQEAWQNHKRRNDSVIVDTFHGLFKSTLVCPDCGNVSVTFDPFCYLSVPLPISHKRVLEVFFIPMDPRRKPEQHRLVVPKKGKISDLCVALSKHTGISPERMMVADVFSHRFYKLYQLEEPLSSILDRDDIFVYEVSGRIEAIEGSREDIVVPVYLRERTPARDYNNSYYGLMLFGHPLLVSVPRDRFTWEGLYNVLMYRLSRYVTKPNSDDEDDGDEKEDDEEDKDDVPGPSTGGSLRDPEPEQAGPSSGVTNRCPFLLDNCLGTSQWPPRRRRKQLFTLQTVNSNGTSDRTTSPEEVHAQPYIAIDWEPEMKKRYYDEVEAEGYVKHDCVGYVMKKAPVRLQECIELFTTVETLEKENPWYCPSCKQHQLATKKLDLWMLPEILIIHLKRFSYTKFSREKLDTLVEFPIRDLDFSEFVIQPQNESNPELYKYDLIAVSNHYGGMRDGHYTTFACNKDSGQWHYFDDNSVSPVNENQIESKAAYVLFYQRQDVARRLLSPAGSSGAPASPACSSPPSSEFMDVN

Cc1cccc(NC(=O)[C@@H]2CCCN2C(=O)CCl)n1
inactive: USP9X -0.337 | UniProt O00487 -0.177 | UniProt O00507 -0.299 | UniProt P51784 -0.00908 | UniProt Q5T2D3 -0.366 | UniProt Q8TE49 -0.721 | UniProt Q9P2H5 -0.312 | UniProt Q9UGI0 -0.3 | YOD1 -0.432
